Results on 60 compounds are retold here after PubChem BioAssay AID651903 (Broad Institute, 2012).

SMILES strings stand for the structures. The campaign covered roughly 22,000 compounds. About 1,100 (5%) were called active. The entries come from a sample that favours actives as a whole. Unmarked numbers belong to inactive results. No stated cut-off is given here; in the data, active means activity score above about 55%; inconclusive means no clear call, values can overlap the other calls; inactive means below that.

This assay is described as follows: inhibitors of intracellular Trypanosoma cruzi, primary screen, cell-based, plate reader, single point, set 2 (AID 651903).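 Further: parasites and compound incubated about four days before reading; 0% = median of neutral control wells.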 Particulars: intracellular Trypanosoma cruzi in host cells, at 5.01 µM, hits give high values.
Take `COc1ccc(NC(=O)Nc2cccc3c2O[C@H](CN(C)Cc2ccncc2)[C@@H](C)CN([C@@H](C)CO)C3=O)cc1`: the activity score (inhibition) is 2.96%.

As for `C[C@@H]1CN([C@@H](C)CO)C(=O)c2cccc(NC(=O)CCCCCC(=O)Nc3ccccc3N)c2O[C@H]1CN(C)C(=O)Nc1cccc2ccccc12`, the activity score (inhibition) was 0.294%. Turning to `C[C@@H]1CN([C@H](C)CO)C(=O)c2cccc(NC(=O)C3CC3)c2O[C@@H]1CN(C)C(=O)Nc1ccccc1`, the activity score (inhibition) is -22.6%. The figure for `C[C@H](CO)N1C[C@H](C)[C@H](CN(C)Cc2ccc(C(F)(F)F)cc2)Oc2ccc(N(C)C)cc2CC1=O` is 50.9%; for `COc1ccc(NC(=O)N(C)C[C@@H]2Oc3ccc(NC(=O)CCC(F)(F)F)cc3C(=O)N([C@@H](C)CO)C[C@H]2C)cc1` it is -13.2%. Turning to `CC(C)NC(=O)Nc1ccc2c(c1)CC(=O)N([C@H](C)CO)C[C@@H](C)[C@@H](CN(C)Cc1ccc(C(=O)Nc3ccccc3N)cc1)O2`, the activity score (inhibition) was 52.3%. For `C[C@@H]1CN([C@H](C)CO)C(=O)Cc2cc(NC(=O)Cc3cn(C)c4ccccc34)ccc2O[C@@H]1CN(C)S(=O)(=O)c1ccccc1` the value was 47.8%; for `COc1ccc(S(=O)(=O)N(C)C[C@H]2OCc3cnnn3CCCC(=O)N([C@H](C)CO)C[C@H]2C)cc1`, 0.901%; for `C[C@@H]1CN([C@H](C)CO)C(=O)c2cccc(NC(=O)Nc3ccc(F)cc3)c2O[C@@H]1CN(C)Cc1ccc(C(F)(F)F)cc1`, -18.6%. As for `Cc1ccc(S(=O)(=O)Nc2cccc3c2O[C@H](CN(C)C(=O)Nc2ccc(C(F)(F)F)cc2)[C@@H](C)CN([C@@H](C)CO)C3=O)cc1`, the activity score (inhibition) was -14.4%. The figure for `C[C@@H]1CN([C@@H](C)CO)C(=O)Cc2cc(NC(=O)Nc3ccccc3)ccc2O[C@@H]1CN(C)S(=O)(=O)c1ccc(F)cc1` is 5.25%; for `O=C(N/N=C/c1ccc(O)cc1Br)c1ccccc1O` it is -10.3%. Consider `Cc1ccc(S(=O)(=O)N(C)C[C@@H]2Oc3ncc(-c4cc5ccccc5o4)cc3C(=O)N([C@H](C)CO)C[C@@H]2C)cc1`, for which the activity score (inhibition) is 76.5% (active).

For `C[C@@H]1CN([C@@H](C)CO)C(=O)c2cccc(NC(=O)Nc3ccc(C(F)(F)F)cc3)c2O[C@@H]1CN(C)S(=O)(=O)c1ccc(F)cc1`, the activity score (inhibition) was 71.6% (active).

In the case of `Cc1cc(C(=O)Nc2cccc3c2O[C@@H](CN(C)S(=O)(=O)c2ccc(F)cc2)[C@@H](C)CN([C@H](C)CO)C3=O)n(C)n1`, the activity score (inhibition) was 32.3%. With `C[C@@H]1CN([C@H](C)CO)C(=O)Cc2cc(NS(=O)(=O)c3ccc(Cl)cc3)ccc2O[C@@H]1CN(C)S(=O)(=O)c1ccc(Cl)cc1`, the activity score (inhibition) was 67.3% (active). Turning to `COc1ccc(NC(=O)N(C)C[C@@H]2Oc3ncc(-c4cccc(OC)c4)cc3C(=O)N([C@H](C)CO)C[C@@H]2C)cc1`, the activity score (inhibition) was 16.6%. `C[C@H]1CN([C@@H](C)CO)C(=O)Cc2cc(NC(=O)NC3CCCCC3)ccc2O[C@@H]1CN(C)Cc1ccc(Oc2ccccc2)cc1`: the activity score (inhibition) is 75.3% (active). The figure for `C[C@@H]1CN([C@@H](C)CO)C(=O)Cc2cc(NC(=O)Cc3ccccc3)ccc2O[C@@H]1CN(C)Cc1ccc(Oc2ccccc2)cc1` is 65.6% (active); for `Cc1noc(C)c1NC(=O)Nc1ccc2c(c1)CC(=O)N([C@H](C)CO)C[C@@H](C)[C@@H](CN(C)Cc1ccc(C(F)(F)F)cc1)O2` it is -9.04%; for `C[C@H](CO)N1C[C@H](C)[C@H](CN(C)Cc2ccc3c(c2)OCO3)Oc2c(NS(=O)(=O)c3ccccc3)cccc2C1=O` it is 4.5%. As to `C[C@H](CO)N1C[C@H](C)[C@@H](CN(C)C(=O)Nc2ccccc2)Oc2c(NC(=O)CCCCCC(=O)Nc3ccccc3N)cccc2C1=O`, the activity score (inhibition) is -11.7%. The figure for `O=C(NO)c1ccc(C(=O)N/N=C/c2ccc([N+](=O)[O-])c(O)c2)cc1` is 1.55%; for `C[C@H]1CN([C@@H](C)CO)C(=O)c2cc(NC(=O)Nc3ccc4c(c3)OCO4)ccc2O[C@@H]1CN(C)CC1CCCCC1` it is 8.83%. On to `C[C@@H]1CN([C@H](C)CO)C(=O)Cc2cc(NC(=O)Nc3ccc(F)cc3)ccc2O[C@@H]1CN(C)C(=O)Nc1ccc2c(c1)OCO2`, for which the activity score (inhibition) is -18.5%. For the compound `CC(C)NC(=O)Nc1cccc2c1O[C@H](CN(C)S(=O)(=O)c1ccccc1)[C@@H](C)CN([C@@H](C)CO)C2=O`, the activity score (inhibition) was 0.345%. Take `Cc1ccc(S(=O)(=O)Nc2ccc3c(c2)C(=O)N([C@@H](C)CO)C[C@@H](C)[C@H](CN(C)Cc2ccc(C(F)(F)F)cc2)O3)cc1`: the activity score (inhibition) was 52.7%.

On to `CNC[C@@H]1Oc2c(NC(=O)Nc3ccc(OC)cc3)cccc2C(=O)N([C@@H](C)CO)C[C@@H]1C`, for which the activity score (inhibition) was -23.4%.

Regarding `C[C@@H]1CN([C@H](C)CO)C(=O)c2cccc(NC(=O)c3cnccn3)c2O[C@@H]1CN(C)Cc1ccc(C(=O)Nc2ccccc2N)cc1`, the activity score (inhibition) was 67.2% (active). Consider `C[C@H]1CN([C@@H](C)CO)C(=O)c2cccc(NS(=O)(=O)c3ccccc3)c2O[C@@H]1CN(C)S(=O)(=O)c1cn(C)cn1`, for which the activity score (inhibition) was -19.1%. For `C[C@H](CO)N1C[C@H](C)[C@H](CN(C)Cc2ccncc2)Oc2ccc(NC(=O)Cc3cn(C)c4ccccc34)cc2CC1=O` the value was 4.58%. For `C[C@@H]1CN([C@H](C)CO)C(=O)c2cc(NS(=O)(=O)c3cn(C)cn3)ccc2O[C@@H]1CN(C)Cc1ccc(C(=O)Nc2ccccc2N)cc1` the value was 3.44%; for `C[C@H]1CN([C@@H](C)CO)C(=O)Cc2cc(NC(=O)Nc3cccc4ccccc34)ccc2O[C@H]1CN(C)CC1CC1`, -24.3%; for `COc1cccc(-c2cnc3c(c2)C(=O)N([C@H](C)CO)C[C@H](C)[C@H](CN(C)C(=O)NC(C)C)O3)c1`, 3.35%.

Consider `C[C@@H]1CN([C@H](C)CO)C(=O)c2cccc(NC(=O)Nc3ccc(C(F)(F)F)cc3)c2O[C@H]1CN(C)S(=O)(=O)c1ccc(Cl)cc1`, for which the activity score (inhibition) is 36.7%.

Turning to `C[C@H]1CN([C@@H](C)CO)C(=O)Cc2cc(NS(=O)(=O)c3ccc(Cl)cc3)ccc2O[C@H]1CN(C)S(C)(=O)=O`, the activity score (inhibition) is -19.4%. Consider `C[C@H]1CN([C@@H](C)CO)C(=O)Cc2cc(NC(=O)Nc3ccccc3)ccc2O[C@H]1CN(C)Cc1ccncc1`, for which the activity score (inhibition) is 6.16%.

With `Cc1ccc(S(=O)(=O)N(C)C[C@H]2Oc3c(NC(=O)C4CC4)cccc3C(=O)N([C@@H](C)CO)C[C@@H]2C)cc1`, the activity score (inhibition) was 0.737%.

Take `C[C@@H]1CCCCO[C@H](CN(C)C(=O)c2ccccc2)[C@@H](C)CN([C@H](C)CO)C(=O)c2cc(NC(=O)c3ccccc3)ccc2O1`: the activity score (inhibition) is -16.9%. As for `C[C@H](CO)N1C[C@H](C)[C@H](CN(C)S(=O)(=O)c2cn(C)cn2)Oc2c(NC(=O)c3ccc(-c4nccs4)cc3)cccc2C1=O`, the activity score (inhibition) was -7.9%.

For `C[C@H](CO)N1C[C@H](C)[C@H](CN(C)Cc2ccc(C(=O)Nc3ccccc3N)cc2)Oc2ccc(NS(C)(=O)=O)cc2C1=O`, the activity score (inhibition) was 16%. The figure for `C[C@H]1CN([C@@H](C)CO)C(=O)c2cccc(NC(=O)Nc3ccc(C(F)(F)F)cc3)c2O[C@@H]1CN(C)Cc1ccccc1` is 8.46%; for `C[C@@H]1CN([C@H](C)CO)C(=O)Cc2cc(NC(=O)Nc3ccccc3)ccc2O[C@@H]1CN(C)Cc1ccc(C(F)(F)F)cc1` it is 14.2%. For `COc1ccc(S(=O)(=O)Nc2ccc3c(c2)CC(=O)N([C@H](C)CO)C[C@@H](C)[C@@H](CN(C)S(=O)(=O)c2ccc(F)cc2)O3)cc1`, the activity score (inhibition) is 60.4% (active). The figure for `C[C@@H]1CN([C@H](C)CO)C(=O)c2cc(NC(=O)c3ccncc3)ccc2O[C@H]1CN(C)C(=O)Nc1ccc(C(F)(F)F)cc1` is 1.32%; for `COc1ccc(S(=O)(=O)Nc2ccc3c(c2)C(=O)N([C@H](C)CO)C[C@@H](C)[C@@H](CN(C)Cc2ccccc2)O3)cc1` it is -14.1%. The figure for `COc1ccc(CN(C)C[C@H]2Oc3ccc(NC(=O)Cc4ccccc4)cc3CC(=O)N([C@@H](C)CO)C[C@@H]2C)cc1` is 71.7% (active); for `C[C@@H]1CN([C@@H](C)CO)C(=O)c2cc(NS(=O)(=O)c3ccc(Cl)cc3)ccc2O[C@H]1CN(C)S(=O)(=O)c1cn(C)cn1` it is -11.5%; for `Cc1ccc(S(=O)(=O)N(C)C[C@H]2Oc3c(NS(=O)(=O)c4cn(C)cn4)cccc3C(=O)N([C@@H](C)CO)C[C@H]2C)cc1` it is -10.8%. Turning to `C[C@H](CO)N1C[C@H](C)[C@@H](CN(C)Cc2ccc(C(F)(F)F)cc2)Oc2ccc(NC(=O)CCC(F)(F)F)cc2C1=O`, the activity score (inhibition) was 7.64%. On to `C[C@H]1CN([C@@H](C)CO)C(=O)c2cccc(NC(=O)Nc3ccccc3)c2O[C@H]1CN(C)Cc1ccc(Oc2ccccc2)cc1`, for which the activity score (inhibition) was 13.5%. Regarding `COc1ccc(S(=O)(=O)Nc2cccc3c2O[C@H](CN(C)S(=O)(=O)c2ccc(OC)cc2)[C@@H](C)CN([C@H](C)CO)C3=O)cc1`, the activity score (inhibition) is 8.53%.

On to `C[C@@H]1CN([C@H](C)CO)C(=O)Cc2cc(NC(=O)Nc3ccc4c(c3)OCO4)ccc2O[C@H]1CN(C)Cc1ccc(C(F)(F)F)cc1`, for which the activity score (inhibition) was 64.6% (active). In the case of `COc1ccc(S(=O)(=O)N(C)C[C@H]2Oc3c(NS(=O)(=O)c4ccc(F)cc4)cccc3C(=O)N([C@H](C)CO)C[C@H]2C)cc1`, the activity score (inhibition) was 71.9% (active). The figure for `COc1cc(/C=N\NC(=O)CCCCCCC(=O)NO)c(Br)cc1O` is 22.6%; for `COc1ccc(CN(C)C[C@@H]2Oc3ccc(NS(=O)(=O)c4cn(C)cn4)cc3C(=O)N([C@@H](C)CO)C[C@H]2C)cc1` it is -24.5%.

Take `C[C@H](CO)N1C[C@H](C)[C@H](CN(C)S(=O)(=O)c2cccs2)Oc2ccc(NS(=O)(=O)c3ccc(Cl)cc3)cc2CC1=O`: the activity score (inhibition) is -17%. As for `C[C@@H]1CCCCO[C@@H](CN(C)S(=O)(=O)c2cccs2)[C@@H](C)CN([C@H](C)CO)C(=O)c2cc(NC(=O)Nc3ccc(F)cc3)ccc2O1`, the activity score (inhibition) is 21.5%. For `Cc1ccc(S(=O)(=O)N(C)C[C@H]2Oc3ccc(NS(C)(=O)=O)cc3CC(=O)N([C@@H](C)CO)C[C@H]2C)cc1` the value was 5.47%; for `C[C@@H]1CN([C@H](C)CO)C(=O)Cc2cc(NC(=O)Nc3ccc4c(c3)OCO4)ccc2O[C@@H]1CN(C)Cc1ccc(C(=O)Nc2ccccc2N)cc1`, 63.9% (active).
